Measured values from PubChem BioAssay (NCATS).
Results filed as inconclusive are left out. The source made the active and inactive calls. Unless noted, calls come from the whole dose curve; as a rule, active = well fitted curve in the direction sought with a large enough effect; inconclusive = small, poorly fitted or top-dose-only effect, or another doubt; inactive = no such curve, though single readings can be large; an effect the other way counts as inactive or inconclusive.

Columns and labels:
[1] = Cell Viability - HUV-EC-C (AID 542); note: % is set by controls: 0 for no effect and ±100 for the full control effect; nearly all actives have a fitted effect of over 35% in size
Summary of the method: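 HUV-EC-C human vascular endothelial cells, 1000/well, exposed to compound for 40 hr at 37 °C in complete medium. Intracellular ATP was read by CellTiter-Glo luminescence. AC50 came from Hill-equation fits of concentration-response data.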

[2] = Cell Viability - H-4-II-E (AID 543); note: % is set by controls: 0 for no effect and ±100 for the full control effect; nearly all actives have a fitted effect of over 35% in size
Summary of the method: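 Rat hepatoma H-4-II-E cells, 1500 per well, treated 40 h at 37 °C in complete medium. Cellular ATP read by CellTiter-Glo luminescence; AC50 from Hill fits of concentration-response.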

[3] = Cell Viability - Mesenchymal (AID 546);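 note: cells exposed to compound for 40 hours before reading; 0% = DMSO only and -100% = 100 µM tamoxifen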
Summary of the method: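 AC50 values reflect the drop in intracellular ATP in a human kidney mesenchymal line derived from normal glomeruli. Treatment lasts 40 hr at 37 °C in complete medium, and the signal comes from CellTiter-Glo luminescence.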

[4] = Cellular Toxicity (caspase-3) BJ (AID 658);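 note: 0% = DMSO basal and 100% = 10 µM staurosporine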
Summary of the method: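 Readout: Caspase-Glo 3/7 luminescence increase in BJ cells after 16 hr treatment at 37 °C. Staurosporine and tamoxifen served as positive controls; AC50 values came from Hill modelling of data normalized to DMSO and 10 uM staurosporine.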

[5] = Cellular Toxicity (caspase-3) SK-N-SH (AID 661);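 note: 0% = DMSO basal and 100% = 10 µM staurosporine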
Summary of the method: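 Human SK-N-SH neuroblastoma cells, 1500/well, were exposed to compounds for 16 hours at 37 °C. Caspase-Glo 3/7 luminescence was normalized to DMSO (basal) and 10 uM staurosporine (100%), and AC50 came from a Hill fit.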

[6] = Cellular Toxicity (caspase-3) H-4-II-E (AID 663); conditions: Potency: caspase-3 activation;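 note: cells exposed to compound for 16 hr before readout; 0% = DMSO basal and 100% = 100 µM tamoxifen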
Summary of the method: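 Apoptosis induction is scored as increased luminescence from caspase 3/7 substrate cleavage in rat hepatoma H-4-II-E cells exposed to compound for 16 hr. Activity is scaled between DMSO and 100 uM tamoxifen.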

[7] = Cellular Toxicity (caspase-3) N2a (AID 665);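 note: compound exposure lasted 16 h at 37 °C before readout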
Summary of the method: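 Mouse N2a neuroblastoma cells, 1500 per well, treated 16 h at 37 °C in complete medium; caspase-3/7 activity by Caspase-Glo luminescence after 1 h. Normalized to DMSO and 10 uM staurosporine; AC50 from Hill fits.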

[8] = Cellular Toxicity (caspase-3) NIH 3T3 (AID 666);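 note: caspase signal read after 16 h compound exposure; 0% = DMSO basal and 100% = 100 µM tamoxifen stimulation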
Summary of the method: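 Mouse NIH 3T3 fibroblasts (1000/well) treated 16 h at 37 C; caspase-3/7 activity measured by Caspase-Glo 3/7 luminescence after 20 min. Normalized to DMSO and 100 uM tamoxifen; AC50 from Hill fits.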

[9] = Cellular Toxicity (caspase-3) Renal Proximal Tubule (AID 667);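 note: cells exposed to compound for 16 hours at 37 °C before detection; 0% = DMSO basal and 100% = 10 µM staurosporine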
Summary of the method: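 Primary rat proximal tubule cells, 1000/well, 5 h plating at 37 °C, then compound 16 h at 37 °C. Caspase-Glo 3/7 reagent, 1 h RT, luminescence. Normalized to DMSO (basal) and 10 uM staurosporine (100%); Hill-fit AC50.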

[10] = Cell Viability - LYMP2-019 (AID 973);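 note: 0% = DMSO alone and full effect = 92 µM tetraoctylammonium bromide; nearly all actives have a fitted effect of over 55% in size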
Summary of the method: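 Human lymphoblastoid LYMP2-019 cells (2500/well) preincubated 5 h at 37 C, then treated 24 h at 37 C in complete medium. Viability by CellTiter-Glo ATP luminescence after 30 min at room temperature; AC50 from Hill fits.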

[11] = Cell Viability - LYMP2-023 (AID 975); note: nearly all actives have a fitted effect of over 55% in size; note: potency is the fitted concentration of half-maximal effect
Summary of the method: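 LYMP2-023 human lymphoblastoid cells, 2500/well, preincubated 5 hr at 37 C, then compound-treated 24 hr at 37 C in complete medium. CellTiter-Glo luminescence (ATP) after 30 min at room temperature; AC50 from Hill-equation fits; tetraoctylammonium bromide positive control.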

[12] = Cell Viability - LYMP2-007 (AID 979);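 note: cells exposed to compound for 24 h before reading; nearly all actives have a fitted effect of over 60% in size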; note: potency is the fitted concentration of half-maximal effect
Summary of the method: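 Human lymphoblastoid LYMP2-007 cells (2500/well) preincubated 5 h at 37 C, then treated 24 h at 37 C in complete medium. Viability by CellTiter-Glo ATP luminescence after 30 min at room temperature; AC50 from Hill fits.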

[13] = Cell Viability - LYMP2-008 (AID 980); note: nearly all actives have a fitted effect of over 60% in size; note: potency is the fitted concentration of half-maximal effect
Summary of the method: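 LYMP2-008 lymphoblastoid cells (2500/well) plated 5 h, then treated 24 h at 37 C in complete medium. Viability read as intracellular ATP by CellTiter-Glo luminescence after 30 min at room temperature; AC50 from Hill fits.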

[14] = Cell Viability - LYMP2-014 (AID 983);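 note: series mostly up to about 92 µM; plate controls were DMSO only for no effect and 92 µM tetraoctylammonium bromide for full effect; nearly all actives have a fitted effect of over 50% in size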
Summary of the method: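 LYMP2-014 human lymphoblastoid cells, 2500/well, treated 24 h at 37 C in complete medium; viability by CellTiter-Glo ATP luminescence after 30 min at room temperature. AC50 from Hill fits of qHTS concentration-response; tetraoctylammonium bromide positive control.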

[15] = Cell Viability - LYMP2-020 (AID 986);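 note: series mostly up to about 92 µM; plate controls were DMSO only for no effect and tetraoctylammonium bromide at 92 µM for full effect; nearly all actives have a fitted effect of over 55% in size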
Summary of the method: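 Human lymphoblastoid LYMP2-020 cells (2500/well) preincubated 5 h at 37 C, then treated 24 h at 37 C. Viability measured as intracellular ATP by CellTiter-Glo luminescence after 30 min at room temperature; AC50 from Hill fits.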

[16] = biological target: Peroxisome proliferator-activated receptor gamma (Homo sapiens) (UniProt P37231); assay: qHTS assay for small molecule agonists of peroxisome proliferator-activated receptor gamma signaling (AID 588536; active = well fitted curve in the direction sought with a large enough effect in the signal ratio, with a control signal flat, not every such curve was filed as active; the % refers to the signal ratio;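 note: 0% = DMSO basal wells and 100% = rosiglitazone at 2 µM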)
Summary of the method: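 Ratiometric blue/green fluorescence (405 nm excitation; 460 and 530 nm emission) from CCF4-loaded HEK293 reporter cells serves as signal. Exposure to test compounds lasts 16 h at 37 C in medium containing 1% charcoal/dextran-treated serum.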

[17] = biological target: Voltage-gated inwardly rectifying potassium channel KCNH2 (Homo sapiens) (UniProt Q12809); assay: qHTS Assay for Small Molecule Inhibitors of the Human hERG Channel Activity (AID 588834);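 note: lower thallium flux fluorescence means stronger hERG block; nearly all actives have a fitted effect of over 50% in size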; note: potency is the fitted concentration of half-maximal effect
Summary of the method: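 U2OS cells transduced with hERG via BacMam (MOI ~100), plated 2000/well, loaded with FluxOR thallium dye, compound ~10 min, then stimulation buffer; fluorescence decrease read kinetically; AC50 from Hill fits.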

[18] = qHTS assay for cell viability of HEK293 cells (AID 743288); conditions: ATP luminescence (CellTiter-Glo), 18 h, hits give low values; note: % is set by controls: 0 for no effect and ±100 for the full control effect; nearly all actives have a fitted effect of over 50% in size
Summary of the method: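 Parental HEK293 cells were seeded at 2,000 cells/well, rested at least 5 h at 37 C, then exposed to compounds in DMSO for 18 h at 37 C. Viability was read as ATP-dependent luciferase luminescence after 30 min at room temperature.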

[19] = biological target: Nuclear receptor subfamily 1 group I member 2 (Rattus norvegicus) (UniProt Q9R1A7); assay: qHTS assay for small molecule activators of the rat pregnane X receptor (rPXR) signaling pathway (AID 651751; call rule not given here; note: 0% is about no effect); conditions: rPXR reporter cells, luciferase (One-Glo), 24 h
[20] = Cell Viability - LYMP2-006 (AID 978); note: nearly all actives have a fitted effect of over 60% in size; note: potency is the fitted concentration of half-maximal effect
Summary of the method: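 Human lymphoblastoid cells, 2500 per well, were preincubated 5 hr at 37 C, then exposed to compounds for 24 hr at 37 C in complete medium. Viability was read as intracellular ATP by CellTiter-Glo luminescence; AC50 from Hill-equation fits of qHTS concentration-response data.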

Sequence of Peroxisome proliferator-activated receptor gamma (Homo sapiens) (P37231 whole entry, looked up): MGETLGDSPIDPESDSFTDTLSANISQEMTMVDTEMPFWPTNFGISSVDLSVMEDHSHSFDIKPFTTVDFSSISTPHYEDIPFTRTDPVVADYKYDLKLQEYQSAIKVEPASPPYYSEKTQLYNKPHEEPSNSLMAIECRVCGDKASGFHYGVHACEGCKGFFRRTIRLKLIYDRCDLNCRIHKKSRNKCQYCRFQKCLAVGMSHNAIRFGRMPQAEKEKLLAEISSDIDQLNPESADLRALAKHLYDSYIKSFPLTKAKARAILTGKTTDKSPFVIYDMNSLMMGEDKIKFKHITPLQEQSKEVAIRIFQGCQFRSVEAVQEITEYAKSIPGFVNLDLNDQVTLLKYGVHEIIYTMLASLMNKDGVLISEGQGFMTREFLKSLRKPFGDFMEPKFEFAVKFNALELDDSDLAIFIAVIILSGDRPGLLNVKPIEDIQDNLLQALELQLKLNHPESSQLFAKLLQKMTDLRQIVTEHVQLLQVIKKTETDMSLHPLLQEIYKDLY
Sequence of Voltage-gated inwardly rectifying potassium channel KCNH2 (Homo sapiens) (Q12809 whole entry, looked up): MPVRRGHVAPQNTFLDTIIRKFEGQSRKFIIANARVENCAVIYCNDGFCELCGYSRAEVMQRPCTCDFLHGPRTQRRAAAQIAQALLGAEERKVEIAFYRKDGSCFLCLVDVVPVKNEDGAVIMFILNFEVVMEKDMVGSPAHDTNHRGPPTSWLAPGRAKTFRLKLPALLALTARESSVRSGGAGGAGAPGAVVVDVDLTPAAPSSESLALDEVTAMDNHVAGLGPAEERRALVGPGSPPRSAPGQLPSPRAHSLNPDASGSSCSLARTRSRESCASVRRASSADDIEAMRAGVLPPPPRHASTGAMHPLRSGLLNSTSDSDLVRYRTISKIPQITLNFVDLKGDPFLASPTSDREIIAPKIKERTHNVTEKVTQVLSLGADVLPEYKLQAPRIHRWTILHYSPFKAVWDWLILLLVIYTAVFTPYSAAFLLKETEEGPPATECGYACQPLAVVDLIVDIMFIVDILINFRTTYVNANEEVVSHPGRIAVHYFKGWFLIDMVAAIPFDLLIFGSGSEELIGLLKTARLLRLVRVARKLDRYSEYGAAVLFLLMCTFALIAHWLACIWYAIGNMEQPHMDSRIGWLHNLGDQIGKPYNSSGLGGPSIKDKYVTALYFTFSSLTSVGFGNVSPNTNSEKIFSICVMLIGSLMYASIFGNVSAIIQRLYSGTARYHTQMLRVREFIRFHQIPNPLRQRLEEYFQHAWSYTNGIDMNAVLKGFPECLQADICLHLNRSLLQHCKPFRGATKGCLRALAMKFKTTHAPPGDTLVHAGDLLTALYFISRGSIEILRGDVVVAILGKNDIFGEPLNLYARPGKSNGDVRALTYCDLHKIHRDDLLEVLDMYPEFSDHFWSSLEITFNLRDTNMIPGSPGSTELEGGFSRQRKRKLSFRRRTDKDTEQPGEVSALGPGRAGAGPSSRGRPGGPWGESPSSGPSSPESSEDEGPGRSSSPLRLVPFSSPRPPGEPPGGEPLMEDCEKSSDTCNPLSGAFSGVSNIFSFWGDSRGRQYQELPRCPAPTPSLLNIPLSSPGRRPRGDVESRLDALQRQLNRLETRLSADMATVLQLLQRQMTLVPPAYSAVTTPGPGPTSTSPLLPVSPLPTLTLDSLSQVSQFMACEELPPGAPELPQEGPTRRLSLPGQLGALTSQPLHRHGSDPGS
Sequence of Nuclear receptor subfamily 1 group I member 2 (Rattus norvegicus) (Q9R1A7 whole entry, looked up): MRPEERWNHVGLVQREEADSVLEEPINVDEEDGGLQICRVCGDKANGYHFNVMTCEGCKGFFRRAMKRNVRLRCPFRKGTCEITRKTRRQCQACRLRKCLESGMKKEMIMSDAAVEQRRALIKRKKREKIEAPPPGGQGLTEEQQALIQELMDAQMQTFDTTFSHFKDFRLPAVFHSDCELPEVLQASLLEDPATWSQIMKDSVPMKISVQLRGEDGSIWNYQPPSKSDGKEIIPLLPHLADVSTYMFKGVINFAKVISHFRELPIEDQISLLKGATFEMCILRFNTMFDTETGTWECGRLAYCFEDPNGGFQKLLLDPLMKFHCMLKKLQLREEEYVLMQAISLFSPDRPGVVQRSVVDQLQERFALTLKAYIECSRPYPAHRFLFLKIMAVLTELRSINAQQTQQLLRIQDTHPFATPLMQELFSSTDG

CCN(CC)CCO
inactive: Potency [1] | Potency [2] | Potency [3] | outcome [4] | Potency [5] | Potency [6] | outcome [7] | Potency [8] | outcome [9] | Potency [10] | Potency [11] | Potency [12] | Potency [13] | Potency [14] | Potency [15] | outcome [16] | Potency [17] | max response [18] -8.96% | max response [19] 0.466%

Nc1cccc2ccccc12
inactive: Potency [1] | Potency [2] | Potency [3] | Potency [5] | Potency [6] | Potency [8] | outcome [9] | Potency [11] | Potency [15] | outcome [16] | Potency [17] | max response [18] -0.157%
active: Potency [13] 39.8 µM

C=CC(=O)OC
inactive: Potency [1] | Potency [2] | Potency [3] | outcome [4] | Potency [6] | outcome [7] | Potency [8] | Potency [10] | Potency [11] | Potency [20] | Potency [12] | Potency [13] | Potency [14] | Potency [15] | outcome [16] | Potency [17] | max response [18] 4.03% | max response [19] 0.297%

Clc1ccc(C(c2ccccc2Cl)C(Cl)(Cl)Cl)cc1 (configuration not stated)
inactive: Potency [1] | Potency [3] | outcome [4] | Potency [5] | Potency [6] | Potency [8] | outcome [9] | Potency [10] | Potency [11] | Potency [13] | Potency [14] | Potency [15] | outcome [16]

Clc1ccc(C(Cl)(Cl)Cl)cc1Cl
active: Potency [17] 11.2 µM
inactive: Potency [1] | Potency [2] | Potency [3] | outcome [4] | Potency [5] | Potency [6] | outcome [7] | outcome [9] | Potency [10] | Potency [11] | Potency [20] | Potency [12] | Potency [13] | Potency [14] | Potency [15] | outcome [16] | max response [18] 4.98% | max response [19] 3.68%

BrCC(Br)(Br)Br
active: Potency [11] 20 µM | Potency [20] 15.8 µM | Potency [12] 12.6 µM
inactive: Potency [1] | Potency [3] | Potency [6] | outcome [7] | outcome [9] | outcome [16] | Potency [17] | max response [19] -4.89%

Oc1cc(Cl)c(Cl)c(Cl)c1Cl
inactive: Potency [3] | outcome [4] | Potency [5] | Potency [6] | outcome [7] | outcome [9] | Potency [10] | Potency [11] | Potency [20] | Potency [12] | Potency [13] | Potency [14] | Potency [17] | max response [18] -11.3% | max response [19] -6.73%

O=C(O)CBr
inactive: Potency [1] | Potency [2] | outcome [4] | Potency [5] | Potency [6] | outcome [7] | Potency [8] | outcome [9] | Potency [10] | Potency [20] | Potency [12] | Potency [13] | Potency [15] | outcome [16] | Potency [17] | max response [18] 6.1% | max response [19] 2.42%

O=C(O)C(Br)Br
inactive: Potency [1] | Potency [2] | outcome [4] | Potency [5] | outcome [7] | Potency [8] | outcome [9] | Potency [10] | Potency [20] | Potency [12] | Potency [13] | Potency [14] | Potency [15] | outcome [16] | Potency [17] | max response [18] -1.04% | max response [19] 1.77%
